Test results: PubChem BioAssay AID651730 (NMMLSC, 2012); call rule not given here

experiment: V-ATPase regulators in yeast, S. cerevisiae, pHLuorin, powder sets 2-3, dose response (AID 651730); settings: S. cerevisiae vacuolar pH, pHluorin fluorescence; series mostly up to 100 µM; response, percent: at the top concentration

response, percent, inactive:
Nc1cncc(C(=O)Nc2ccccc2N2CCOCC2)n1 -8.51%, O=C(Nc1ccccc1N1CCOCC1)c1cccc(Br)n1 2.41%, O=C(Nc1ccccc1N1CCOCC1)c1ccc(Br)o1 -7.84%, O=C(c1cc(Cl)ccn1)N1CCN(c2nc3ccc(F)cc3s2)CC1 -4.21%, N#Cc1ccnc(C(=O)N2CCN(c3nc4ccc(F)cc4s3)CC2)c1 0.08%, Cc1cccc(C(=O)Nc2ccccc2N2CCOCC2)n1 0.96%, CN(C)Cc1cccc(C(=O)N2CCN(c3nc4ccc(F)cc4s3)CC2)c1 -4.07%, CN(C)S(=O)(=O)c1cccc(C(=O)N2CCN(c3nc4ccc(F)cc4s3)CC2)c1 8.43%, O=C(Nc1ccccc1N1CCOCC1)c1cccc(Cl)n1 -5.31%, CC(C)(C)c1ccc(C(=O)Nc2ccccc2N2CCOCC2)o1 -1.99%, COCc1ccc(C(=O)N2CCN(c3nc4ccc(F)cc4s3)CC2)o1 -1.66%, CS(=O)(=O)c1ccc(C(=O)N2CCN(c3nc4ccc(F)cc4s3)CC2)o1 -1.13%, O=C(Nc1ccccc1N1CCOCC1)c1cccc(C(F)(F)F)n1 -3.19%, O=C(c1ccc(-c2ccccc2)o1)N1CCN(c2nc3ccc(F)cc3s2)CC1 -0.43%, COCc1cccc(C(=O)N2CCN(c3nc4ccc(F)cc4s3)CC2)c1 0.01%, CN(C)Cc1cccc(C(=O)Nc2ccccc2N2CCOCC2)c1 -2.4%, O=C(c1cccc(C(F)(F)F)c1)N1CCN(c2nc3ccc(F)cc3s2)CC1 6.58%, O=C(Nc1ccccc1N1CCOCC1)c1cc(Cl)ccn1 9.85%, CC(C)(C)c1ccc(C(=O)N2CCN(c3nc4ccc(F)cc4s3)CC2)o1 4.73%, Cc1cccc(C(=O)N2CCN(c3nc4ccc(F)cc4s3)CC2)n1 1.45%, O=C(c1cncc(Cl)n1)N1CCN(c2nc3ccc(F)cc3s2)CC1 -1.76%, N#Cc1cccc(C(=O)N2CCN(c3nc4ccc(F)cc4s3)CC2)c1 0.65%, CN(C)C(=O)c1cccc(C(=O)Nc2ccccc2N2CCOCC2)c1 1.08%, CS(=O)(=O)c1cccc(C(=O)Nc2ccccc2N2CCOCC2)c1 -2.07%, CS(=O)(=O)Cc1cccc(C(=O)N2CCN(c3nc4ccc(F)cc4s3)CC2)c1 1.15%, O=C(Nc1ccccc1N1CCOCC1)c1cc(C(F)(F)F)ccn1 -0.77%, NC(=O)c1cccc(C(=O)Nc2ccccc2N2CCOCC2)c1 1.11%, O=C(c1cccc(Br)n1)N1CCN(c2nc3ccc(F)cc3s2)CC1 3.71%, O=C(Nc1ccccc1N1CCOCC1)c1ccc(-c2ccccc2)o1 0.32%, O=C(c1ccc(C(F)(F)F)o1)N1CCN(c2nc3ccc(F)cc3s2)CC1 -1.21%
